# BAZ2B block: qHTS Assay for Inhibitors of BAZ2B; Bromodomain adjacent to zinc finger domain protein 2B (Homo sapiens), Q9UIF8; AlphaScreen BAZ2B-H3K14Ac peptide displacement; Potency, µM (titrated, usually from 114 µM), for inactives: at the top dose activity change, negative = inhibition, actives largely listed as inhibitors; 360,000 tested, 4.4% active; note: % is set by controls: 0 for no effect and ±100 for the full control effect; nearly all actives have a fitted effect of over 60% in size
#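 In this displacement format the biotinylated H3(5-23) peptide acetylated at Lys14 serves as ligand at 50 nM, with BAZ2B at 50 nM in PBS pH 7.4 containing 0.01% Tween-20. Donor and acceptor beads are 10 ug/mL final.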
# L3MBTL1 block: qHTS Assay for the Inhibitors of L3MBTL1. Potency, µM (series often up to 57.1 µM), for the others: at the highest dose activity, negative = inhibition, actives largely listed as inhibitors. 230,000 tested, 0.66% active. Lethal(3)malignant brain tumor-like protein 1 (Homo sapiens), Q9Y468. AID 485360, 2010. AlphaScreen L3MBTL1–H3K9me1 peptide binding; note: % is set by controls: 0 for no effect and ±100 for the full control effect; nearly all actives have a fitted effect of over 60% in size
#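 Displacement of a biotinylated histone H3(1-15) peptide monomethylated at Lys9 (75 nM) from L3MBTL1 (50 nM) was measured by AlphaScreen after a 30 min room-temperature compound incubation; cefsulodin titration served as intraplate control.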
# HP1b chromo inh: HTS for Inhibitors of HP1-beta Chromodomain Interactions with Methylated Histone Tails. Chromobox protein homolog 1 (Homo sapiens), P83916. AlphaScreen HP1-beta / biotin-H3K9me3 peptide binding. Potency, µM (titrated, usually from 114 µM), for inactives: top-dose activity change, negative = inhibition, hits mostly inhibitors. 390,000 tested, 0.56% active. AID 540317, 2011; note: nearly all actives have a fitted effect of over 70% in size
#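 AlphaScreen: HP1-beta (50 nM) preformed 30 min with biotin-H3(1-18)K9me3 peptide (50 nM) in PBS pH 7.4, 0.01% Tween-20. Compound added for 30 min at RT, then streptavidin donor/nickel chelate acceptor beads (10 ug/mL) for 30 min.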
# G9a block: qHTS Assay for Inhibitors of Histone Lysine Methyltransferase G9a | G9a H3K9 monomethylation, AlphaScreen, 2 h | Potency, µM (series often up to 102 µM), without a hit: at the top dose activity, negative = inhibition, actives largely listed as inhibitors | Histone-lysine N-methyltransferase EHMT2 (Homo sapiens), Q96KQ7 | AID 504332, 2011 | 350,000 tested, 8.8% active; note: % is set by controls: 0 for no effect and ±100 for the full control effect; nearly all actives have a fitted effect of over 75% in size
#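 Compounds were preincubated with 20 nM G9a for 15 min, after which biotinylated H3K9 peptide (500 nM) and SAM (20 uM) started a 2 h room-temperature reaction. Monomethylated product was quantified by antibody-based AlphaScreen chemiluminescence.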
# JMJD2A Tudor: qHTS Assay for Inhibitors of JMJD2A-Tudor Domain; AID 504339, 2011; 390,000 tested, 4.4% active; AlphaScreen JMJD2A-Tudor / H3K4me3 peptide binding; Lysine-specific demethylase 4A (Homo sapiens), O75164; Potency, µM (doses to about 114 µM), without a hit: at the highest dose activity change, negative = inhibition, usual class: inhibitors; note: % is set by controls: 0 for no effect and ±100 for the full control effect; nearly all actives have a fitted effect of over 50% in size
# * marks the source's active call; other numbers are inactive results; ? = inconclusive; / = no result given; ! = not active in a repeat; [ ] = dose if it differs, or a comment. Most compounds without a hit are left out; they make up all but 11% or so of the library. Calls come from the whole dose curve; as a rule, active = well fitted inhibition curve with a large enough effect; inconclusive = small, poorly fitted or top-dose-only effect; inactive = no such curve, though single readings can be large or run the other way. Potency is the fitted concentration of half-maximal effect.
SMILES,BAZ2B block,L3MBTL1 block,HP1b chromo inh,G9a block,JMJD2A Tudor
Cc1ccc(N2C(=O)CC(NCC3CCCO3)C2=O)cc1 (stereo unspecified),-15%,2%,52%,-28%,-7%
CN(C)c1ccc(/C=C(/NC(=O)c2ccccc2)C(=O)N/N=C/c2ccc([N+](=O)[O-])c(O)c2)cc1,18µM*,32µM*,?,?,45µM*
O=C(NNC(=S)NC(=O)c1ccccc1[N+](=O)[O-])c1ccccc1Cl,3%,12%,25%,?,3%
Oc1cccc(/C=N/Nc2cc(N3CCOCC3)nc(N3CCOCC3)n2)c1,?,-6%,-14%,-12%[59 µM],?
O=C(O)CN1CCc2ccccc2C1,-5%,-3%,-23%,?,28µM*
COc1ccccc1N(CC(O)CN1CCCC1)S(=O)(=O)c1ccccc1 (stereo unspecified),-3%,/,-4%,?,-22%
CC(C)(C)C(=O)OCOP(=O)(COCCn1cnc2c(N)ncnc21)OCOC(=O)C(C)(C)C,/,/,/,6.3µM*,/
CCOC(=O)C(=NCCOC)NNc1cc(Cl)ccc1Cl,?,-8%,15%,40µM*,?
CN1C(=O)/C(=C/c2ccc(C(=O)Nc3ccc(O)cc3C(=O)O)cc2)SC1=S,22µM*,/,45µM*,14%[0.0925 µM],45µM*
Cc1ccc(OCC(O)CN2CCN(Cc3ccc4c(c3)OCO4)CC2)c(C)c1 (stereo unspecified),?,-6%,?,-6%[59 µM],?
CCCc1nn2c(=O)cc(COC(=O)c3ccccc3NC(=O)c3ccc(Cl)cc3)nc2s1,-12%,/,13%,5%[59 µM],-29%
CCOc1ccccc1OCC(=O)Nc1ccc(N2CCCCC2)cc1,-38%,-23%,16%,?,?
N#Cc1ccc(C(=O)Nc2ccccc2-c2nc3ccccc3s2)c(F)c1,-11%,/,39%,1%[59 µM],-9%
C=CCn1c(C)cc(C(=O)COc2ncnc3sccc23)c1C,-1%,-3%,6%,?,-23%
NCCC1CCCC(CCN)N1 (stereo unspecified),3%,-1%,23%,8.9µM*!,-7%
Nc1nc(SCC(=O)Nc2ccc(F)cc2)[nH]c(=O)c1NC(=O)c1ccc(F)c(F)c1,-21%,/,18%,79µM*,-3%
Oc1c(C(c2ccc(Cl)cc2Cl)N2CCN(Cc3ccccc3)CC2)sc2nc(-c3ccco3)nn12 (stereo unspecified),?,/,?,13µM*,?
O=S(=O)(c1ccccc1)N1CCN(Cc2cccc(Cl)c2)CC1,32µM*,/,-54%,?,8.9µM*
Cn1cccc1Cc1nnc(SCC(=O)Nc2ccc(F)cc2F)n1-c1ccc(F)cc1,?,-12%,15%,-1%[59 µM],-26%
CCOC(=O)c1ccc(S(=O)(=O)Nc2cc(C(=O)O)ccc2Cl)cc1,-15%,-11%,10%,7.9µM*,-20%
CN1CCN(C(=O)/C(=C/c2ccco2)NC(=O)c2ccccc2)CC1,3%,/,-26%,-22%,-15%
O=C(O)c1ccccc1-c1ccccc1C(=O)Nc1cccc(Br)c1,-25%,8%,-24%,45µM*,-16%
C=CCn1c(SCC(=O)N2CCCCC2)nnc1-c1ccncc1,-17%,9%,24%,18%,-13%
CCOC(=O)c1ccccc1NC(=O)CSc1nccn1Cc1ccco1,-33%,/,10%[57 µM],-4%[59 µM],-25%
CCSc1ncc(Cl)c(C(=O)N(Cc2ccc(N(C)C)cc2)Cc2ccco2)n1,10µM*,/,?,13µM*,18µM*
SMILES,BAZ2B block,L3MBTL1 block,HP1b chromo inh,G9a block,JMJD2A Tudor
CCO/C(C)=N/n1c2nc3ccccc3nc2c2c(=O)n(C3CCCC3)c(C)nc21,-4%,-5%,30%,56µM*,3%
O=C(O)c1ccc(S(=O)(=O)c2ccc3c(c2)C(=O)N(NC(=O)c2ccncc2)C3=O)cc1,-23%,/,-9%,50µM*,-14%
CC(=O)c1c(C)n([O-])c2cc(F)c(F)cc2[n+]1=O,-3%,2%,52%,2%,-8%
CCOC(=O)C1CCCN(C(=O)Cn2c(=O)c3cccn3c3cccnc32)C1 (stereo unspecified),-20%,/,30%,7%,-16%
COc1ccc(Cl)cc1NC(=O)CSc1nnc(Cc2cccn2C)n1-c1ccc(F)cc1,?,-17%,-19%,45µM*,?
S=C(NCc1ccco1)Nc1ccccn1,?,-3%[11.4 µM],34%,?,-28%
O=C(CSc1ccc2nnc(-c3ccncc3)n2n1)Nc1ccc2c(c1)OCO2,-2%,/,45%,32µM*,-30%
C=CCc1ccccc1OCC(O)CN1CCN(c2ccccc2F)CC1 (stereo unspecified),-9%,7%,23%,?,-24%
Cc1ccc2oc(C(=O)N(Cc3ccc(N(C)C)cc3)CC3CCCO3)c(C)c2c1 (stereo unspecified),11µM*,/,?,28µM*,50µM*
CC(C)NC(=O)NC(=O)COc1ncnc2sccc12,52%,6%,?,50µM*,?
CC1(C)Cc2cccc(Oc3cc(NN4CCCCC4)c([N+](=O)[O-])cc3[N+](=O)[O-])c2O1,?,-5%,-11%,35µM*,?
Cc1oc2ncnc(N3CCOCC3)c2c1C(=O)NCc1ccccc1,11%[57.1 µM],/,34%,-4%[59 µM],1%
Cc1c(C)n2c(SCC(=O)N3CCCCCC3)nnc2[nH]c1=O,6%,7%,51%,?,-3%
COc1ccc(N2CCN(c3oc(Cc4cccc5ccccc45)nc3C#N)CC2)cc1,4µM*,?,?,7%[0.0925 µM],?
Cc1ccc2c(CC(=O)N3CCN(c4cccc(Cl)c4)CC3)coc2c1,-10%,/,31%,-31%[59 µM],-16%
O=C(CSc1nc2ncc(Cl)cc2[nH]1)Nc1cccc(F)c1,-23%,/,36%,50µM*,-20%
CCN(CC)C(=O)C1CCCN(Cc2cccc(F)c2)C1 (stereo unspecified),?,4%,-46%,?,3.2µM*
Cc1ccc(S(=O)(=O)Nc2ccc3c(c2)ncn3C(C)(C)C)cc1,-3%,-1%,32%,-2%[59 µM],-3%
Cc1ccc(N2CCN(C(=O)c3cccs3)CC2)cc1C,50µM*,1%[2.29 µM],5%,-8%[0.501 µM],-31%
CCc1ccc2oc(-c3ccc(C)c(NC(=O)c4ccc(C#N)cc4F)c3)nc2c1,-4%,/,29%,5%[59 µM],-14%
Cc1ccc(Nc2nnc(SC/C(O)=C(\C#N)c3nc4ccccc4[nH]3)s2)c(C)c1,5%,-5%,2%,7.1µM*,-32%
O=C(CSc1nnc(CNC(=O)c2ccco2)o1)Nc1ccc(Br)cc1,?,/,24%,10µM*,-2%
Cc1ccc(NC(=O)c2ccc(NCCN)c([N+](=O)[O-])c2)cc1,-6%,-9%,9%,23%[59 µM],-30%

# Source: PubChem BioAssay
